Results reported in PubChem BioAssay.
Calls of active or inactive are those of the source.

How the values were obtained:
[1] = tested on: Wnt5a (protein binding on small-molecule microarray); test: small molecules binding Wnt5a protein – biophysical, small-molecule microarray, 635/667 nm fluorescence, primary screen (AID 1142); settings: 635 nm fluorescence, higher = more signal;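 note: fluorescence read at 667 nm with signal to noise per printed feature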
[2] = ATP-based viability of Huh7 replicon cells – cell-based, CellTiter-Glo luminescence, basal, 48 h, cytotoxicity control for HCV replication inhibitor project, primary screen (AID 1143); settings: higher = more signal, called active from +8 up or from −8 down;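 note: Huh7 hepatoma cells carrying a hepatitis C replication reporter with no stimulus; test concentration not given here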
[3] = basal CRE-LacZ reporter activity in PC12 – cell-based, unstimulated, primary screen (AID 1145); settings: no forskolin, luminescence, 4.5 h, higher = more signal, called active from +8 up or from −8 down
[4] = forskolin-driven CRE-LacZ activity in PC12 – cell-based, CRE-LacZ reporter, forskolin-stimulated, primary screen (AID 1146); settings: luminescence, 4.5 h, higher = more signal, called active from +8 up or from −8 down;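 note: PC12 cells with 6xCRE LacZ reporter stimulated by forskolin 10 µM; beta-galactosidase reporter signal reflecting CREB driven transcription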
[5] = target: Streptavidin (Streptomyces avidinii) (UniProt P22629); test: compounds binding control protein streptavidin – biophysical, small-molecule microarray, 635/667 nm fluorescence, artefact control for SMM compound annotation, primary screen (AID 1147); settings: higher = more signal;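 note: signal reflects streptavidin binding to arrayed compounds as a control protein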
Streptavidin (Streptomyces avidinii), sequence (P22629 whole entry, looked up): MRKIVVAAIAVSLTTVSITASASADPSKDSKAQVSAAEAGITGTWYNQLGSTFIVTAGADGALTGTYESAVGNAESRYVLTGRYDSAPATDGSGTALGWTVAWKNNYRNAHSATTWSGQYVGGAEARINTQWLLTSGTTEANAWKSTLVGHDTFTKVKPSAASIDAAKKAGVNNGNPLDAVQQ

[6] = probe aInhba binding on compound microarray – biochemical, small-molecule microarray, 635/667 nm fluorescence, primary screen (AID 1148); settings: higher = more signal;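 note: score merges 667nm spot fluorescence with signal-to-noise for antibody binding to printed compounds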
[7] = target: Torsin-1A (Homo sapiens) (UniProt O14656); test: TOR1A wild-type binding on microarray – cell lysate, small-molecule microarray, lysate, 635/667 nm, primary screen (AID 1149); settings: COS7 hTOR1A-WT lysate, 635 nm fluorescence, higher = more signal
Torsin-1A (Homo sapiens), sequence (O14656 whole entry, looked up): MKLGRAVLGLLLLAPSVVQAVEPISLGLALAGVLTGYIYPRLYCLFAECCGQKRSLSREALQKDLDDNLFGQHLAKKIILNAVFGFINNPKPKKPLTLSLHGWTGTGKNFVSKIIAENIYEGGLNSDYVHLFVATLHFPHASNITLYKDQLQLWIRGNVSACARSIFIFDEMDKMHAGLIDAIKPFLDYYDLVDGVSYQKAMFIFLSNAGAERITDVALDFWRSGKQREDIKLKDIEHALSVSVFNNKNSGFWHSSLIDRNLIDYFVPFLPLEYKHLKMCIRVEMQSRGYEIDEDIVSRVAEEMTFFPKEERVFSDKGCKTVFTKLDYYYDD

[8] = target: Torsin-1A (Homo sapiens) (UniProt O14656); test: torsin A mutant lysate binding on microarrays – cell lysate, small-molecule microarray, COS7 lysate, 635/667 nm fluorescence, primary screen (AID 1150); settings: COS7 hTOR1A mutant lysate, 635 nm fluorescence, higher = more signal;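 note: score pools 667 nm emission and signal to noise measuring lysate protein binding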
[9] = tested on: Sonic hedgehog protein (Shh); test: Sonic hedgehog microarray binding compounds – biochemical, small-molecule microarray, 635/667 nm fluorescence, primary screen (AID 1151); settings: 635 nm fluorescence, higher = more signal;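 note: Shh protein binding to compounds spotted on small-molecule microarray slides; score combines spot fluorescence intensity with signal-to-noise across triplicate slides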
[10] = optical density shifts of acrAB sulA E. coli – strain DRC41, OD650, 48 h, E. coli filamentation inducer project, primary screen (AID 1152); settings: higher = more signal, called active from +8 up or from −8 down;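 note: E. coli MC1000 strain DRC41 lacking acrAB efflux pump and sulA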
[11] = probe aLefty1 binding on compound microarray – biochemical, small-molecule microarray, 635/667 nm fluorescence, primary screen (AID 1153); settings: higher = more signal;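 note: score merges spot fluorescence with signal-to-noise ratio from the scanned slide images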
[12] = plasmodial surface anion channel blockers, osmotic lysis – cell-based, P. falciparum Indochina, OD700, 1 h, primary screen (AID 1154); settings: P. falciparum Indochina infected RBC osmotic lysis, higher = more signal, called active from +8 up or from −8 down
[13] = plasmodial surface anion channel blockers, osmotic lysis – cell-based, P. falciparum Indochina, OD700, 2 h, primary screen (AID 1155);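 note: lysis reports solute entry through the parasite surface anion channel PSAC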; settings: P. falciparum Indochina infected erythrocytes, higher = more signal, called active from +8 up or from −8 down
[14] = changes in parasitized red cell lysis, either direction – P. falciparum Indochina, OD700, 3 h, PSAC antagonist project, primary screen (AID 1156); settings: P. falciparum-infected erythrocytes, osmotic lysis, higher = more signal, called active from +8 up or from −8 down
[15] = plasmodial surface anion channel blockers, osmotic lysis – cell-based, P. falciparum Indochina, OD700, 18 h, primary screen (AID 1157); settings: P. falciparum Indochina infected erythrocytes, osmotic lysis OD700, 18 h; higher = more signal, called active from +8 up or from −8 down
[16] = S6 kinase pathway phospho-S6 level changes – cell-based, A549, cytoblot, luminescence, serum-stimulated, primary screen (AID 1158); settings: 5 h, higher = more signal;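 note: serum-stimulated A549 lung adenocarcinoma cells; signal is phosphorylated S6 detected by cytoblot immunostaining with HRP secondary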
[17] = target: NADPH oxidase 2 (Homo sapiens) (UniProt P04839); test: compounds shifting NOX2 Amplex Red fluorescence – cell-based, HEK293-NOX2, PMA-stimulated, NOX inhibitor project, primary screen (AID 1159); settings: 45 min, higher = more signal, called active from +8 up or from −8 down; note: test concentration not given here
NADPH oxidase 2 (Homo sapiens), sequence (P04839 whole entry, looked up): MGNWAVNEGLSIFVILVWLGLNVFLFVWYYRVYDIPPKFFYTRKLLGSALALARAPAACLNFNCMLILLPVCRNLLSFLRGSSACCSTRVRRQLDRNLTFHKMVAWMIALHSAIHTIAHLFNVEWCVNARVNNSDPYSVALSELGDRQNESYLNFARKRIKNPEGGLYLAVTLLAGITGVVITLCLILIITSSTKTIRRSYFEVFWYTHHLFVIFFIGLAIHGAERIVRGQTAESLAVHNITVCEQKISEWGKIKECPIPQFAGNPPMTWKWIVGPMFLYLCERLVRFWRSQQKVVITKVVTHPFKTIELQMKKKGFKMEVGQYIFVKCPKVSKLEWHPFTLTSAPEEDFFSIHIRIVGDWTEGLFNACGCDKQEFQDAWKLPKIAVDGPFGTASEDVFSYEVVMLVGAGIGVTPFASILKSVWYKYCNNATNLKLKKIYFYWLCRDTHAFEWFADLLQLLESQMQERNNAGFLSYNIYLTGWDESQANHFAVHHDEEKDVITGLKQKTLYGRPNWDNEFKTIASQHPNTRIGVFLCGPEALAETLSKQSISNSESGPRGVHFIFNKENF

[18] = target: NADPH oxidase 4 (Homo sapiens) (UniProt Q9NPH5); test: compounds shifting NOX4 Amplex Red fluorescence – cell-based, HEK293-NOX4, tetracycline-induced, NOX inhibitor project, primary screen (AID 1160); settings: HEK293-NOX4, Amplex Red H2O2 fluorescence, 45 min; higher = more signal, called active from +8 up or from −8 down
NADPH oxidase 4 (Homo sapiens), sequence (Q9NPH5 whole entry, looked up): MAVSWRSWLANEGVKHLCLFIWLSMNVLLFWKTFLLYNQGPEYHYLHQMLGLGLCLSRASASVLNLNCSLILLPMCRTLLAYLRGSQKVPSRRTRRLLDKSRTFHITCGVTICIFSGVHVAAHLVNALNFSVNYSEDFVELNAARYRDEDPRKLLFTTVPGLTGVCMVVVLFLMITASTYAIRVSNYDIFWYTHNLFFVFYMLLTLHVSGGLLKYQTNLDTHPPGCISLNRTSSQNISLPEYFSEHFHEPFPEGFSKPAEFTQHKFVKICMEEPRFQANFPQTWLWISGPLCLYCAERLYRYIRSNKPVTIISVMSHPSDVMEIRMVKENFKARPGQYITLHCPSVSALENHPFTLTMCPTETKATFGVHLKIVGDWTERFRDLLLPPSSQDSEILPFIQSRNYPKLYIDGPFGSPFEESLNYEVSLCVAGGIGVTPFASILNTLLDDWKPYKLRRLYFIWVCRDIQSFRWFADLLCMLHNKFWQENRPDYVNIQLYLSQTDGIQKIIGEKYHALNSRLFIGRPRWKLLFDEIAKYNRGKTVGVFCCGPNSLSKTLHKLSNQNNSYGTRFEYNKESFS

[19] = target: NADPH oxidase 5 (Homo sapiens) (UniProt Q96PH1); test: compounds shifting NOX5 Amplex Red fluorescence – cell-based, HEK293-NOX5, NOX inhibitor project, primary screen (AID 1161); settings: HEK293-NOX5, ionomycin, 45 min, higher = more signal
NADPH oxidase 5 (Homo sapiens), sequence (Q96PH1 whole entry, looked up): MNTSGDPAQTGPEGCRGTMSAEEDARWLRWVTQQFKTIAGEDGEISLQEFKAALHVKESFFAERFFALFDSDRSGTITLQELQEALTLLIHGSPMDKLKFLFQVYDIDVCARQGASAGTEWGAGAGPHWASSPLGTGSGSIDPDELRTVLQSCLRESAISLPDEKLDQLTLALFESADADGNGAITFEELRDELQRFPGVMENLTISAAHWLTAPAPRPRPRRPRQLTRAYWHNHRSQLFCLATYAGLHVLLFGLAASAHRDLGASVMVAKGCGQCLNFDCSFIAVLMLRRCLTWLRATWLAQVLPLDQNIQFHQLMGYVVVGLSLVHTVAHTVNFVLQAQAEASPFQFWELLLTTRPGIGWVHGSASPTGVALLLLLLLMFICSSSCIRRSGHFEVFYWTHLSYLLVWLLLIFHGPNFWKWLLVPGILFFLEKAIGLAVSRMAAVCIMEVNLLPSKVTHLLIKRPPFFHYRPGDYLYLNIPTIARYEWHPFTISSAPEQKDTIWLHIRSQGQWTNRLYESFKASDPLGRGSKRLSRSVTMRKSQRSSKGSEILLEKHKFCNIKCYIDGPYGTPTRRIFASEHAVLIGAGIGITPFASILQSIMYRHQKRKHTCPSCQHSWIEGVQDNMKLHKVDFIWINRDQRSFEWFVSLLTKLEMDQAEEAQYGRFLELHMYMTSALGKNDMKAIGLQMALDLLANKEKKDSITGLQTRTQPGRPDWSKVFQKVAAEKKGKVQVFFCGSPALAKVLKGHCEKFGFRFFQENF

[20] = compound effects on lung adenocarcinoma cell viability – A549, calcein-AM fluorescence, 48 h, basal, profiling panel (AID 1162); settings: higher = more signal; note: test concentration not given here

SMILES	composite z-score [1]	z-score [2]	z-score [3]	z-score [4]	composite z-score [5]	composite z-score [6]	composite z-score [7]	composite z-score [8]	composite z-score [9]	z-score [10]	composite z-score [11]	z-score [12]	z-score [13]	z-score [14]	z-score [15]	z-score [16]	z-score [17]	z-score [18]	z-score [19]	z-score [20]
C=C(C(=O)CC[C@H](OC(C)=O)c1ccc(CO)o1)C(C)C	0.0615	-4.37 (inactive)	1.09 (inactive)	-0.949 (inactive)	-0.469	0.353	0.154	-0.248	0.937	1.27 (inactive)	-0.215	1.55 (inactive)	-0.558 (inactive)	0.68 (inactive)	-1.83 (inactive)	2.5	-0.0262 (inactive)	0.382 (inactive)	-0.706	-0.708
[N-]=[N+]=Nc1ccccc1[C@H]1OC(c2ccc(OCCCO)cc2)=N[C@@]1(Cc1ccccc1)C(N)=O	0.792	-3.44 (inactive)	0.862 (inactive)	-1.89 (inactive)	1.92	0.329	0.596	0.622	0.281	1.99 (inactive)	0.752	31.6 (active)	28.4 (active)	1.64 (inactive)	7.66 (inactive)	1.8	-1.71 (inactive)	0.363 (inactive)	-0.45	-0.297
CC(C)C[C@@H]1NC(=O)[C@@]23C(=O)N[C@@H](Cc4ccccc4)C2[C@H](C)[C@@]2(C)O[C@H]2C3/C=C/CC/C=C/CNC(=O)[C@@H](C)NC1=O (stereo not given in full)	0.298	-2.4 (inactive)	2.03 (inactive)	-1.16 (inactive)	0.0315	-0.16	0.418	-0.0123	1.78	2.61 (inactive)	-0.0984	1.31 (inactive)	0.548 (inactive)	0.224 (inactive)	0.5 (inactive)	0.595	0.649 (inactive)	0.24 (inactive)	-0.181	0.421
C=CC[C@]1(C(=O)N2CCCCC2)COC(c2ccc(OCCCO)cc2)=N1	0.0945	-4.06 (inactive)	1.08 (inactive)	-1.78 (inactive)	-0.712	-0.128	-0.273	-0.204	0.0166	0.924 (inactive)	0.0391	24.9 (active)	12 (active)	4.37 (inactive)	0.866 (inactive)	0.826	-3.2 (inactive)	-0.256 (inactive)	-3.57	-1.48
COC(=O)C1=CC(CCCO)=CC(C2CC2)N(Cc2cc3c(cc2Br)OCO3)C=C1C(=O)OC (stereo not given)	0.135	-2.77 (inactive)	0.389 (inactive)	-0.562 (inactive)	1.22	0.143	0.777	1.61	-0.593	1.55 (inactive)	0.248	2.31 (inactive)	-1.2 (inactive)	-0.183 (inactive)	-0.951 (inactive)	0.771	0.0713 (inactive)	1.24 (inactive)	1.91	0.589
O=C(NC1CC1)[C@@H]1c2ccccc2C(=O)N(Cc2ccccc2C(F)(F)F)[C@H]1c1ccc(CO)cc1	0.312	-0.568 (inactive)	-0.0512 (inactive)	-1.37 (inactive)	-0.47	0.0439	0.504	0.723	0.732	1.48 (inactive)	0.106	2.17 (inactive)	0.721 (inactive)	-0.335 (inactive)	0.106 (inactive)	0.152	0.583 (inactive)	0.647 (inactive)	1.26	1.88
COc1ccc([Si](C)(C)[C@H]2[C@H](CC(=O)N(CCO)Cc3ccccc3)O[C@@]3(C(=O)N(Cc4cccc(N5C(=O)COc6ccccc65)c4)c4ccccc43)[C@@H]2C)cc1	0.223	-3.26 (inactive)	2.61 (inactive)	-1.58 (inactive)	0.224	0.0566	0.275	0.493	2.03	2.01 (inactive)	0.0437	12.7 (active)	2.77 (inactive)	0.144 (inactive)	1.28 (inactive)	0.721	0.0235 (inactive)	0.789 (inactive)	2.17	0.0715
CC(C)(C)OC(=O)CC[C@@]12N=C(c3ccc(OCCCO)cc3)O[C@@H]1c1ccccc1N(Cc1ccccc1)C2=O	0.215	-4.37 (inactive)	1.6 (inactive)	-1.25 (inactive)	-0.0873	0.222	0.488	0.516	0.657	0.94 (inactive)	0.659	28.5 (active)	29 (active)	3.86 (inactive)	2.24 (inactive)	0.497	1.56 (inactive)	-0.266 (inactive)	-1.38	-0.236
C=C(COC)C(=O)CC[C@@H](OC(=O)c1ccccc1-c1ccccc1C(=O)O)c1cccc(OCCO)c1	0.0174	0.483 (inactive)	2.37 (inactive)	0.0416 (inactive)	-0.52	-0.128	0.785	0.455	0.404	0.908 (inactive)	-0.144	8.07 (active)	1.28 (inactive)	1.28 (inactive)	0.236 (inactive)	-0.178	3.24 (inactive)	1.34 (inactive)	-0.986	0.467
O=c1n(-c2ccccc2)c(=O)n2n1CC(COc1ccccc1)=C1[C@@H](CCc3ccccc3)OB(O)C[C@@H]12	0.455	-1.84 (inactive)	1.58 (inactive)	-1.67 (inactive)	0.117	0.0756	0.717	-0.0569	1.12	1.63 (inactive)	-0.206	2.27 (inactive)	-0.302 (inactive)	0.622 (inactive)	-1.31 (inactive)	0.642	-0.513 (inactive)	-0.0712 (inactive)	-1.03	1.81
CC(C)(C)OC(=O)CC[C@@]12N=C(c3ccc(OCCCO)cc3)O[C@@H]1c1ccccc1CN(Cc1ccccc1)C2=O	0.822	-4.74 (inactive)	0.344 (inactive)	-2.32 (inactive)	0.197	0.0756	0.161	-0.0105	1.04	0.71 (inactive)	0.33	28 (active)	25.8 (active)	2.02 (inactive)	2.14 (inactive)	0.302	0.622 (inactive)	-0.441 (inactive)	-1.44	-0.633
NCCCCCCNC(=O)[C@@H]1C[C@@H]2C(=O)N[C@@H](Cc3ccccc3)C(=O)N2[C@@H]1c1ccc(O)cc1	0.0167	-0.136 (inactive)	1.52 (inactive)	-1.12 (inactive)	0.91	0.229	0.104	0.416	0.507	0.717 (inactive)	0.443	3.47 (inactive)	0.374 (inactive)	-6.59 (inactive)	0.276 (inactive)	-0.118	1.18 (inactive)	1.3 (inactive)	0.846	0.987
C=C(CCCC)/C(=C/C[C@H](OC(=O)c1ccncc1)c1ccc(CO)o1)c1cnc2ccccc2c1	0.216	-0.807 (inactive)	3.77 (inactive)	-1.24 (inactive)	0.783	0.212	0.378	0.324	1.95	0.822 (inactive)	0.301	7.89 (inactive)	-0.0845 (inactive)	1.04 (inactive)	-1.01 (inactive)	-0.367	2.49 (inactive)	1.15 (inactive)	0.737	0.942
CCN(CC)c1ccc(N2CC=CC34O[C@@H]5C=CCOC(=O)[C@@H]5[C@H]3C(=O)N(C(C)CO)[C@@H]4C2=O)cc1 (stereo not given in full)	-0.701	-0.269 (inactive)	0.195 (inactive)	0.188 (inactive)	-1.27	-0.123	-1.08	-0.641	-0.903	1.55 (inactive)	0.121	0.0295 (inactive)	0.447 (inactive)	0.976 (inactive)	0.255 (inactive)	-0.153	0.126 (inactive)	0.197 (inactive)	0.871	0.271
C=CC[C@@]1(C(=O)NCc2ccccc2)N=C(c2ccc(OCCCO)cc2)O[C@@H]1c1ccccc1	0.102	-4.6 (inactive)	-0.16 (inactive)	-1.56 (inactive)	0.344	0.0582	0.161	0.551	-0.435	2.48 (inactive)	0.399	24.4 (active)	11.3 (active)	2.34 (inactive)	0.546 (inactive)	1.46	-0.189 (inactive)	0.956 (inactive)	-1.14	-0.506
O=C(O)[C@H]1C[C@H]2C(=O)NCC(=O)N2[C@H]1c1cccc(OCCO)c1	0.0144	-0.812 (inactive)	0.285 (inactive)	-0.736 (inactive)	0.42	0.263	0.836	0.654	0.821	2.08 (inactive)	1.24	9.23 (active)	1.29 (inactive)	-1.73 (inactive)	0.818 (inactive)	0.617	1.81 (inactive)	1.52 (inactive)	1.61	-0.24
COc1ccc(C#Cc2ccc3c(c2)[C@]2(C(=O)N3)[C@H](c3ccc(O)cc3)N3[C@H](c4ccccc4)[C@H](c4ccccc4)OC(=O)[C@H]3[C@@H]2C(=O)N2CCN(c3ncccn3)CC2)cc1	0.167	-1.76 (inactive)	0.478 (inactive)	0.708 (inactive)	1.13	0.18	0.246	0.923	0.262	1.77 (inactive)	0.312	1.28 (inactive)	0.22 (inactive)	1.19 (inactive)	0.564 (inactive)	0.26	0.393 (inactive)	0.0458 (inactive)	1.21	0.214
